Results filed as inconclusive are left out. The source made the active and inactive calls. How the source made its calls: active means hit-call score of the fitted dose curve at least 0.9, where 1 is the maximum; inconclusive means response in the unintended direction; inactive means score below 0.9. Where a SMILES comes first, the peptide text is derived from it. Bridges are numbered along the chain shown (N, C = ends). [ ]: non-standard residue; d: D form. hArg = N=C(N)NCCCC[C@H](N)C(=O)O; Mpa = O=C(O)CCS

Sequence of Cellular tumor antigen p53 (Homo sapiens) (P04637 whole entry, looked up): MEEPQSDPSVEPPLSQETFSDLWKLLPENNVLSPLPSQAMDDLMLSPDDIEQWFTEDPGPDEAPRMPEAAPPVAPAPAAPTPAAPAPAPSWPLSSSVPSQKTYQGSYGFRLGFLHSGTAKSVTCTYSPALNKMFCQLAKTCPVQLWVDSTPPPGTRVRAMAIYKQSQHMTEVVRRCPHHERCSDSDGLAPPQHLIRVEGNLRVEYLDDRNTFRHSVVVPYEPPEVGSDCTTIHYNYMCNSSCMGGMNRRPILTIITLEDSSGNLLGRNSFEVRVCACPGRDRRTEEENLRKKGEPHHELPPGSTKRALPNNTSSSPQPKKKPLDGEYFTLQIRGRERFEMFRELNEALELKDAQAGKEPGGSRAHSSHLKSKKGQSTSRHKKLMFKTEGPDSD

One experiment addresses Cellular tumor antigen p53 (Homo sapiens) (UniProt P04637). In words: TOX21_p53_BLA_p5_ratio: Tox21 HCT-116 p53 Agonism Beta-lactamase Assay, Ratio, Phase 5 (AID 2283599). The essentials:
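Beta-lactamase reporter ratio (blue 460 nm over green 530 nm, 405 nm excitation) after 2 h CCF4-AM loading, in HCT-116 cells exposed 16 h at 37 C to compounds pinned at 217-fold dilution. Increases relative to DMSO baseline scored.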
With `O=C(COCCOCCOCC(=O)Nc1c(I)cc(I)c(C(=O)O)c1I)Nc1c(I)cc(I)c(C(=O)O)c1I`, the outcome was inactive.

Take `CC(C)NCC(O)COc1ccccc1-n1cccc1` (stereo not drawn): the outcome was inactive.

With `CC(Oc1ccccc1)C(=O)N[C@@H]1C(=O)N2[C@@H]1SC(C)(C)[C@@H]2C(=O)O` (stereo partly drawn), the result was inactive.

Turning to `NC(=O)[C@@H]1CSSCCC(=O)N[C@@H](CCCCN=C(N)N)C(=O)NCC(=O)N[C@@H](CC(=O)O)C(=O)N[C@H](Cc2c[nH]c3ccccc23)C(=O)N2CCC[C@H]2C(=O)N1` ([Mpa][hArg]GD[dW]PC-NH2; disulfide 1-7), the result was inactive.

`O=C(O)Cc1csc(-c2ccc(Cl)cc2)n1`: the result was inactive.

Regarding `C[C@H](O)C(=O)Nc1c(I)c(C(=O)NC(CO)CO)c(I)c(C(=O)NC(CO)CO)c1I`, the outcome was inactive.

As for `CC(=NCc1ccccc1)c1ccccc1O`, the outcome was inactive.

`COc1ccc(NS(=O)(=O)c2ccc(N)cc2)nn1`: the result was inactive.

On to `Nc1ccc(Cl)cc1[N+](=O)[O-]`, for which the outcome was inactive.

Regarding `CC(=O)N[C@@H](CC(=O)N[C@@H](CCC(=O)O)C(=O)O)C(=O)O`, the result was inactive.

In the case of `c1ccc2c(c1)ccc1c3ccccc3ccc21`, the result was inactive.

In the case of `NC[C@H]1O[C@H](O[C@H]2[C@H](O)[C@@H](O[C@H]3O[C@H](CO)[C@@H](O)[C@H](N)[C@H]3O)[C@H](N)C[C@@H]2N)[C@H](N)[C@@H](O)[C@@H]1O`, the result was inactive.

As to `CCOc1ccc2ccccc2c1C(=O)N[C@@H]1C(=O)N2[C@@H]1SC(C)(C)[C@@H]2C(=O)O`, the outcome was inactive.

In the case of `OCC(O)CN1CCN(c2ccccc2)CC1` (stereo not drawn), the result was inactive.

Take `CC(C)C[C@@H](N)C(=O)O`: the outcome was inactive.

For `O=P(O)(O)OP(=O)(O)OP(=O)(O)O`, the outcome was inactive.

In the case of `OCC1(CO)COC(C(Cl)(Cl)Cl)OC1`, the outcome was inactive.

Consider `Cn1cnc2ncnc(N)c21`, for which the result was inactive.

Regarding `C=CCSSSCC=C`, the outcome was inactive.

Regarding `CC(C)C[C@H](NC(=O)[C@@H](Cc1c[nH]c2ccccc12)NC(=O)[C@H](Cc1ccc(O)cc1)NC(=O)[C@H](CO)NC(=O)[C@H](Cc1c[nH]c2ccccc12)NC(=O)[C@H](Cc1cnc[nH]1)NC(=O)[C@@H]1CCC(=O)N1)C(=O)N[C@@H](CCCN=C(N)N)C(=O)N1CCC[C@@H]1C(=O)NCC(N)=O`, the result was inactive.

Tested on in the next experiment: not listed separately
In words: TOX21_p53_BLA_p5_viability: Viability Assessment in the Tox21 HCT-116 p53 Agonism Beta-lactamase Assay, Phase 5 (AID 2283600). Put shortly: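 Cells were plated at 4000/well, rested 5 h at 37C, then given compounds in DMSO (217-fold dilution) for 16 h at 37C, 5% CO2. Following the CCF4-AM beta-lactamase read, CellTiter-Glo was added and luminescence was read after 30 min at room temperature.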
With `C1=C\CC/C=C\CC/1`, the result was inactive.

Regarding `O=C(COCCOCCOCC(=O)Nc1c(I)cc(I)c(C(=O)O)c1I)Nc1c(I)cc(I)c(C(=O)O)c1I`, the call was inactive.

With `O=Nc1ccc(NO)cc1`, the result was inactive.

Regarding `CC(C)NCC(O)COc1ccccc1-n1cccc1` (stereo not drawn), the call was inactive.

For `CC(Oc1ccccc1)C(=O)N[C@@H]1C(=O)N2[C@@H]1SC(C)(C)[C@@H]2C(=O)O` (stereo partly drawn), the compound was called inactive.

Turning to `C[C@H](O)C(=O)Nc1c(I)c(C(=O)NC(CO)CO)c(I)c(C(=O)NC(CO)CO)c1I`, the call was inactive.

With `CC(=NCc1ccccc1)c1ccccc1O`, the result was inactive.

`COc1ccc(NS(=O)(=O)c2ccc(N)cc2)nn1`: the compound was classed as inactive.

In the case of `CC(=O)N[C@@H](CC(=O)N[C@@H](CCC(=O)O)C(=O)O)C(=O)O`, the result was inactive.

Regarding `COc1ccc(CCC(=O)c2c(O)cc(O[C@@H]3O[C@H](CO)[C@@H](O)[C@H](O)[C@H]3O[C@@H]3O[C@@H](C)[C@H](O)[C@@H](O)[C@H]3O)cc2O)cc1O`, the call was inactive.

Regarding `Clc1ccc2nsnc2c1NC1=NCCN1`, the compound was classed as inactive.

For `O=P(O)(O)OP(=O)(O)OP(=O)(O)O`, the compound was classed as inactive.

`OCC(F)(F)F`: the compound was classed as inactive.

On to `Cn1cnc2ncnc(N)c21`, for which the result was inactive.

Turning to `C=CCSSSCC=C`, the result was inactive.

For `CCOc1cc(N)c(Cl)cc1C(=O)NCC1CN(Cc2ccc(F)cc2)CCO1` (stereo not drawn), the compound was classed as inactive.

Take `CC(C)C[C@H](NC(=O)[C@@H](Cc1c[nH]c2ccccc12)NC(=O)[C@H](Cc1ccc(O)cc1)NC(=O)[C@H](CO)NC(=O)[C@H](Cc1c[nH]c2ccccc12)NC(=O)[C@H](Cc1cnc[nH]1)NC(=O)[C@@H]1CCC(=O)N1)C(=O)N[C@@H](CCCN=C(N)N)C(=O)N1CCC[C@@H]1C(=O)NCC(N)=O`: the compound was classed as inactive.

With `CC(C)(C)c1ccc(C=O)cc1`, the result was inactive.

Another experiment concerns the target Cellular tumor antigen p53 (Homo sapiens) (UniProt P04637). In words: TOX21_p53_BLA_p4_ratio: Tox21 HCT-116 p53 Agonism Beta-lactamase Assay, Ratio, Phase 4 (AID 2283601). Put shortly: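 Signal is the blue/green (460nm/530nm) ratio of cleaved versus uncleaved CCF4-AM substrate, read after 2 h substrate loading. Cells were HCT116 carrying the p53-responsive beta-lactamase reporter, dosed 16 h at 37C, 5% CO2; CellTiter-Glo measured in parallel.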
On to `C=CC(=O)OCCOCCOC(=O)C=C`, for which the result was inactive.

For `C1=C\CC/C=C\CC/1`, the result was inactive.

As for `O=Nc1ccc(NO)cc1`, the result was inactive.

Turning to `CC(C)NCC(O)COc1ccccc1-n1cccc1` (stereo not drawn), the outcome was inactive.

In the case of `CC(Oc1ccccc1)C(=O)N[C@@H]1C(=O)N2[C@@H]1SC(C)(C)[C@@H]2C(=O)O` (stereo partly drawn), the outcome was inactive.

Consider `CN1[C@@H]2CC[C@H]1CC(OC(=O)c1c[nH]c3ccccc13)C2` (stereo partly drawn), for which the result was inactive.

Consider `C[C@@H](O)C(=O)O`, for which the result was inactive.

In the case of `O=C1C(CCS(=O)c2ccccc2)C(=O)N(c2ccccc2)N1c1ccccc1` (stereo not drawn), the outcome was inactive.

Consider `NC(=O)[C@@H]1CSSCCC(=O)N[C@@H](CCCCN=C(N)N)C(=O)NCC(=O)N[C@@H](CC(=O)O)C(=O)N[C@H](Cc2c[nH]c3ccccc23)C(=O)N2CCC[C@H]2C(=O)N1` ([Mpa][hArg]GD[dW]PC-NH2; disulfide 1-7), for which the outcome was inactive.

As for `O=C(O)Cc1csc(-c2ccc(Cl)cc2)n1`, the outcome was inactive.

On to `C[C@H](O)C(=O)Nc1c(I)c(C(=O)NC(CO)CO)c(I)c(C(=O)NC(CO)CO)c1I`, for which the outcome was inactive.

With `CC(=NCc1ccccc1)c1ccccc1O`, the result was inactive.

As to `COc1ccc(NS(=O)(=O)c2ccc(N)cc2)nn1`, the outcome was inactive.

As to `Cc1ccc(C(=O)c2ccc(CC(=O)O)n2C)cc1`, the result was inactive.

As for `Nc1ccc(Cl)cc1[N+](=O)[O-]`, the outcome was inactive.

Consider `CC(=O)N[C@@H](CC(=O)N[C@@H](CCC(=O)O)C(=O)O)C(=O)O`, for which the outcome was inactive.

`c1ccc2c(c1)ccc1c3ccccc3ccc21`: the result was inactive.

As to `NC[C@H]1O[C@H](O[C@H]2[C@H](O)[C@@H](O[C@H]3O[C@H](CO)[C@@H](O)[C@H](N)[C@H]3O)[C@H](N)C[C@@H]2N)[C@H](N)[C@@H](O)[C@@H]1O`, the outcome was inactive.

Take `CCOc1ccc2ccccc2c1C(=O)N[C@@H]1C(=O)N2[C@@H]1SC(C)(C)[C@@H]2C(=O)O`: the result was inactive.

Consider `OCC(O)CN1CCN(c2ccccc2)CC1` (stereo not drawn), for which the outcome was inactive.

Regarding `CCNC(=O)NCCCOc1cccc(CN2CCCCC2)c1`, the result was inactive.

As to `OCCCCCCCl`, the result was inactive.

Regarding `COc1ccc(CCC(=O)c2c(O)cc(O[C@@H]3O[C@H](CO)[C@@H](O)[C@H](O)[C@H]3O[C@@H]3O[C@@H](C)[C@H](O)[C@@H](O)[C@H]3O)cc2O)cc1O`, the result was inactive.

`Clc1ccc2nsnc2c1NC1=NCCN1`: the result was inactive.

With `CC(C)C[C@@H](N)C(=O)O`, the outcome was inactive.

In the case of `O=P(O)(O)OP(=O)(O)OP(=O)(O)O`, the result was inactive.

Take `OCC1(CO)COC(C(Cl)(Cl)Cl)OC1`: the outcome was inactive.

As for `Cn1cnc2ncnc(N)c21`, the outcome was inactive.

In the case of `C[C@H]1[C@H](NC(=O)C(=NOC(C)(C)C(=O)O)c2csc(N)n2)C(=O)N1S(=O)(=O)O`, the result was inactive.

Consider `C=CCSSSCC=C`, for which the outcome was inactive.

On to `CCOc1cc(N)c(Cl)cc1C(=O)NCC1CN(Cc2ccc(F)cc2)CCO1` (stereo not drawn), for which the outcome was inactive.

Take `CC(C)C[C@H](NC(=O)[C@@H](Cc1c[nH]c2ccccc12)NC(=O)[C@H](Cc1ccc(O)cc1)NC(=O)[C@H](CO)NC(=O)[C@H](Cc1c[nH]c2ccccc12)NC(=O)[C@H](Cc1cnc[nH]1)NC(=O)[C@@H]1CCC(=O)N1)C(=O)N[C@@H](CCCN=C(N)N)C(=O)N1CCC[C@@H]1C(=O)NCC(N)=O`: the outcome was inactive.

With `CC(C)(C)c1ccc(C=O)cc1`, the result was inactive.

Turning to `CN(C)CC/C=C1\c2ccccc2COc2ccccc21`, the outcome was inactive.

For `ClC/C=C\CCl`, the outcome was inactive.
